{"source": "the supplement of paper PMC4466140", "assay_in_all_cases": "SPOT peptide array binding signal intensity (averaged, normalized) (arbitrary units (background-subtracted, floor 0; scale differs between SH3 domains)); higher = stronger binding of the SH3 domain to the peptide", "key": {"[1]": {"target": "ScBbc1", "summary_of_the_method": "(§1)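 GST-fused SH3 domains, from four yeast species, were produced in E. coli BL21(DE3) and captured on glutathione Sepharose. Membranes of cellulose carrying synthetic 15-mer peptides, in which cysteines had been replaced by serines, were exposed to each domain at 10 μg/ml overnight at 4°C in TBS-based blocking buffer. After anti-GST antibody, an HRP anti-mouse secondary and luminol, spots were imaged and quantified using Genespotter. Binding signal is normalized and background-subtracted spot intensity, averaged over replicates, in arbitrary units that differ between domains.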"}, "[2]": {"target": "ScBem1-D1", "summary_of_the_method": "as §1"}, "[3]": {"target": "ScBzz1-D1", "summary_of_the_method": "as §1"}, "[4]": {"target": "ScBzz1-D2", "summary_of_the_method": "as §1"}, "[5]": {"target": "ScCyk3", "summary_of_the_method": "as §1"}, "[6]": {"target": "ScFus1", "summary_of_the_method": "as §1"}, "[7]": {"target": "ScHof1", "summary_of_the_method": "as §1"}, "[8]": {"target": "ScHse1", "summary_of_the_method": "as §1"}, "[9]": {"target": "ScLsb1", "summary_of_the_method": "as §1"}, "[10]": {"target": "ScLsb2", "summary_of_the_method": "as §1"}, "[11]": {"target": "ScLsb3", "summary_of_the_method": "as §1"}, "[12]": {"target": "ScLsb4", "summary_of_the_method": "as §1"}, "[13]": {"target": "ScMyo3", "summary_of_the_method": "as §1"}, "[14]": {"target": "ScMyo5", "summary_of_the_method": "as §1"}, "[15]": {"target": "ScNbp2", "summary_of_the_method": "as §1"}, "[16]": {"target": "ScPex13", "summary_of_the_method": "as §1"}, "[17]": {"target": "ScRvs167", "summary_of_the_method": "as §1"}, "[18]": {"target": "ScSho1", "summary_of_the_method": "as §1"}, "[19]": {"target": "ScSla1-D1-D2", "summary_of_the_method": "as §1"}, "[20]": {"target": "ScSla1-D3", "summary_of_the_method": "as §1"}, "[21]": {"target": "SpAbp1-D1", "summary_of_the_method": "as §1"}, "[22]": {"target": "SpBbc1", "summary_of_the_method": "as §1"}, "[23]": {"target": "SpBzz1-D1", "summary_of_the_method": "as §1"}, "[24]": {"target": "SpBzz1-D2", "summary_of_the_method": "as §1"}, "[25]": {"target": "SpCyk3", "summary_of_the_method": "as §1"}, "[26]": {"target": "SpHof1", "summary_of_the_method": "as §1"}, "[27]": {"target": "SpHof1-2", "summary_of_the_method": "as §1"}, "[28]": {"target": "SpHof1-3", "summary_of_the_method": "as §1"}, "[29]": {"target": "SpHse1", "summary_of_the_method": "as §1"}, "[30]": {"target": "SpLsb1", "summary_of_the_method": "as §1"}, "[31]": {"target": "SpLsb4", "summary_of_the_method": "as §1"}, "[32]": {"target": "SpMyo1", "summary_of_the_method": "as §1"}, "[33]": {"target": "SpNbp2", "summary_of_the_method": "as §1"}, "[34]": {"target": "SpPex13", "summary_of_the_method": "as §1"}, "[35]": {"target": "SpRvs167", "summary_of_the_method": "as §1"}, "[36]": {"target": "SpSla1-D1-D2", "summary_of_the_method": "as §1"}, "[37]": {"target": "SpSla1-D3", "summary_of_the_method": "as §1"}}, "data": [{"binder": "TPRLSLPRLPNKHHW", "values": [{"measurement": "SPOT peptide array binding signal intensity", "setting": "[1]", "result": "≤ 0"}, {"measurement": "SPOT peptide array binding signal intensity", "setting": "[2]", "result": 2}, {"measurement": "SPOT peptide array binding signal intensity", "setting": "[3]", "result": "≤ 0"}, {"measurement": "SPOT peptide array binding signal intensity", "setting": "[4]", "result": 16.5}, {"measurement": "SPOT peptide array binding signal intensity", "setting": "[5]", "result": 6}, {"measurement": "SPOT peptide array binding signal intensity", "setting": "[6]", "result": 0.5}, {"measurement": "SPOT peptide array binding signal intensity", "setting": "[7]", "result": 238}, {"measurement": "SPOT peptide array binding signal intensity", "setting": "[8]", "result": 216}, {"measurement": "SPOT peptide array binding signal intensity", "setting": "[9]", "result": 8}, {"measurement": "SPOT peptide array binding signal intensity", "setting": "[10]", "result": "≤ 0"}, {"measurement": "SPOT peptide array binding signal intensity", "setting": "[11]", "result": 1330}, {"measurement": "SPOT peptide array binding signal intensity", "setting": "[12]", "result": 5}, {"measurement": "SPOT peptide array binding signal intensity", "setting": "[13]", "result": "≤ 0"}, {"measurement": "SPOT peptide array binding signal intensity", "setting": "[14]", "result": "≤ 0"}, {"measurement": "SPOT peptide array binding signal intensity", "setting": "[15]", "result": 62}, {"measurement": "SPOT peptide array binding signal intensity", "setting": "[16]", "result": 224}, {"measurement": "SPOT peptide array binding signal intensity", "setting": "[17]", "result": 3.33}, {"measurement": "SPOT peptide array binding signal intensity", "setting": "[18]", "result": 764}, {"measurement": "SPOT peptide array binding signal intensity", "setting": "[19]", "result": 13.5}, {"measurement": "SPOT peptide array binding signal intensity", "setting": "[20]", "result": 1.75}, {"measurement": "SPOT peptide array binding signal intensity", "setting": "[21]", "result": 386}, {"measurement": "SPOT peptide array binding signal intensity", "setting": "[22]", "result": "≤ 0"}, {"measurement": "SPOT peptide array binding signal intensity", "setting": "[23]", "result": 403}, {"measurement": "SPOT peptide array binding signal intensity", "setting": "[24]", "result": 0.75}, {"measurement": "SPOT peptide array binding signal intensity", "setting": "[25]", "result": 2}, {"measurement": "SPOT peptide array binding signal intensity", "setting": "[26]", "result": 35}, {"measurement": "SPOT peptide array binding signal intensity", "setting": "[27]", "result": 293}, {"measurement": "SPOT peptide array binding signal intensity", "setting": "[28]", "result": 136}, {"measurement": "SPOT peptide array binding signal intensity", "setting": "[29]", "result": 416}, {"measurement": "SPOT peptide array binding signal intensity", "setting": "[30]", "result": "≤ 0"}, {"measurement": "SPOT peptide array binding signal intensity", "setting": "[31]", "result": 357}, {"measurement": "SPOT peptide array binding signal intensity", "setting": "[32]", "result": 5.5}, {"measurement": "SPOT peptide array binding signal intensity", "setting": "[33]", "result": 61}, {"measurement": "SPOT peptide array binding signal intensity", "setting": "[34]", "result": 5}, {"measurement": "SPOT peptide array binding signal intensity", "setting": "[35]", "result": 302}, {"measurement": "SPOT peptide array binding signal intensity", "setting": "[36]", "result": 7}, {"measurement": "SPOT peptide array binding signal intensity", "setting": "[37]", "result": "≤ 0"}]}]}
